ROC1-CUL1 inh – blocks human RBX1-Cullin-1 di-ubiquitin formation; 140,000 tested, 0.6% active; inhibition, % at 10 µM; in vitro K48 di-Ub FRET, acceptor:donor ratio, 45 min; P62877+Q13616; in the data active means inhibition above about 25%
Target sequence (P62877 whole entry, looked up): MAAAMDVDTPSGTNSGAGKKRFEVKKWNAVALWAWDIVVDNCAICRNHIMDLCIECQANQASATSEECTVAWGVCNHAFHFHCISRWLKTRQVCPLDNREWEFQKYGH
Target sequence (Q13616 whole entry, looked up): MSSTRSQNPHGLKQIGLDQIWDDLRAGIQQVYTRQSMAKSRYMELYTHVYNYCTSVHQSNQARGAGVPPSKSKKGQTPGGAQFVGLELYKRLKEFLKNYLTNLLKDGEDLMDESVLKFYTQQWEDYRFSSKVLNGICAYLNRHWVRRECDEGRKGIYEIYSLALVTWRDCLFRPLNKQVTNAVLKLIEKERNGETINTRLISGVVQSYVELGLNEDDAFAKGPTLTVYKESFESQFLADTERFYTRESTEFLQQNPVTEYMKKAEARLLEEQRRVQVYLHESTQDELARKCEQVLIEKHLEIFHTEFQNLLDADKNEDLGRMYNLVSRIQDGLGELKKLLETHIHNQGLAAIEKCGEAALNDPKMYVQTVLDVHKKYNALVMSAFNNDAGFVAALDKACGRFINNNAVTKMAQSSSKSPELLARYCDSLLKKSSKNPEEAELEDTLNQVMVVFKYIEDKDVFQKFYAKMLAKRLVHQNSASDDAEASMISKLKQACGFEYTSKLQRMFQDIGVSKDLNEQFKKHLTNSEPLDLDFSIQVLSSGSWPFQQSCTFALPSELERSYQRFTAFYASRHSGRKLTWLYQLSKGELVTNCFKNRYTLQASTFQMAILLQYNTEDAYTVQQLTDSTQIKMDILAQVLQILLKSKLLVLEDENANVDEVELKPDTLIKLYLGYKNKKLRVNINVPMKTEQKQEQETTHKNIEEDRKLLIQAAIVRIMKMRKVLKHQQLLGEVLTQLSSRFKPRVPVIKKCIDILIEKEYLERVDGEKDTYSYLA
Numbers stand for hits. Only a selection was taken, and hits are over-represented in it overall.

What do the screens show for `COc1cccc(C(=O)OCc2ccc(OC(=O)c3cccc(OC)c3)c(OC)c2)c1`?
ROC1-CUL1 inh: inactive

What do the screens show for `O=C(O)CCC(=O)NCC1(c2ccccc2)CCCC1`?
ROC1-CUL1 inh: inactive

How did CCCCc1c([O-])[n+](-c2ccc(C)cc2)c2ccc(C)nn2c1=O do in these assays?
ROC1-CUL1 inh: inactive

How did C=C1c2ccccc2C/C(=N/O)c2ccccc21 do in these assays?
ROC1-CUL1 inh: inactive

How did COC(=O)CN1C(c2ccccc2Cl)=Nc2ccc(Br)cc2C1c1ccccc1 (stereo not given) do in these assays?
ROC1-CUL1 inh: inactive

How did Cc1cc(C)n2nc(C(=O)N3CCC4(CCCN(CC(C)(C)C)C4)C3)cc2n1 (stereo not given) do in these assays?
ROC1-CUL1 inh: 29

What do the screens show for `O=C(O)c1ccc(N2N=C(c3ccccc3)/C(=C/c3ccco3)C2=O)cc1`?
ROC1-CUL1 inh: 33.1

What do the screens show for `C(=N\N(c1ccccc1)c1ccccc1)/c1ccco1`?
ROC1-CUL1 inh: inactive

Results for Cc1ccc(CNC2CCCc3nc(N(C)C)ncc32)s1 (stereo not given) ?
ROC1-CUL1 inh: inactive

Results for Cc1cc(Br)cc(Br)c1OCC(=O)O ?
ROC1-CUL1 inh: inactive

How did NC(=O)C1CCN(c2nc3ccccc3nc2Cl)CC1 do in these assays?
ROC1-CUL1 inh: inactive

What do the screens show for `Cc1cc(-c2ccnc(-n3ncc(C(=O)NC(C)CCCC(C)(C)O)c3C3CC3)n2)c(C)s1` (stereo not given)?
ROC1-CUL1 inh: inactive

What do the screens show for `O=C(COC(=O)c1ccccc1N1C(=O)C2C3C=CC(C3)C2C1=O)c1ccc(F)cc1` (stereo not given)?
ROC1-CUL1 inh: inactive

What do the screens show for `C=CCOc1c(Br)cc(CNc2nccs2)cc1OCC`?
ROC1-CUL1 inh: inactive

What do the screens show for `CCOc1ccc(/C=C2/SC(=O)N(Cc3cccc(C(=O)O)c3)C2=O)cc1`?
ROC1-CUL1 inh: inactive

What do the screens show for `O=C(CN1CCN(C2CCCCC2)C(=O)C1=O)Nc1ccc(Cl)cc1`?
ROC1-CUL1 inh: inactive

How did Cc1cc(C=C2C(=O)c3ccccc3C2=O)ccc1N1CCCC1 do in these assays?
ROC1-CUL1 inh: inactive

Results for O=C(c1nc(-c2ccccc2)n(-c2ccc(Cl)cc2)n1)N1CCCCC1 ?
ROC1-CUL1 inh: inactive

Results for CC(=O)Cc1ccccc1/C=C1\OC(=O)c2ccccc21 ?
ROC1-CUL1 inh: inactive

How did CCC1(O)c2cccc3cccc(c23)C1(O)CC (stereo not given) do in these assays?
ROC1-CUL1 inh: inactive

What do the screens show for `COc1ccc(N2C(=NC(=S)N(C)C)SC(=Nc3ccccc3)C2=Nc2ccccc2)cc1`?
ROC1-CUL1 inh: inactive

What do the screens show for `N#Cc1cc2c(N)c(C(=O)Nc3ccccc3SCc3cccc(Br)c3)sc2nc1N`?
ROC1-CUL1 inh: inactive

What do the screens show for `Cn1c(C2CCC2)nc2cc(C(=O)N3CCN(c4cnccn4)CC3)cc(NC(=O)C3CCCO3)c21` (stereo not given)?
ROC1-CUL1 inh: inactive

Results for Cc1sc2nc(SCC(=O)Nc3ccccc3)n(-c3ccccc3)c(=O)c2c1-c1ccccc1 ?
ROC1-CUL1 inh: inactive

How did COC(=O)c1ccc(C2Nc3ccccc3-c3nnc(SCc4ccc(C)cc4)nc3O2)cc1 (stereo not given) do in these assays?
ROC1-CUL1 inh: inactive

How did CCC(=O)N1CCC(N2CCCC(C(=O)NCCc3ccccc3)C2)CC1 (stereo not given) do in these assays?
ROC1-CUL1 inh: inactive

What do the screens show for `CCN=C1CC=CC=C(c2ccc3ccccc3n2)C1=O`?
ROC1-CUL1 inh: inactive

How did COc1cc(Br)c(Br)c(/C=C2\SC(c3ccc(C)cc3)=NC2=O)c1O do in these assays?
ROC1-CUL1 inh: 93.0

How did O=C(Nc1nc2c(Cl)cccc2s1)C1CCCC1 do in these assays?
ROC1-CUL1 inh: inactive

How did Cc1ccc(-c2ccccc2)n1-c1ccc(C(=O)O)cc1 do in these assays?
ROC1-CUL1 inh: inactive

What do the screens show for `O=C1NN(c2ccc(Cl)cc2)C(=O)/C1=C\c1cc(I)cc(I)c1O`?
ROC1-CUL1 inh: inactive

How did COCCn1c(=O)c2c(nc3n2CCCN3c2cc(C)cc(C)c2)n(C)c1=O do in these assays?
ROC1-CUL1 inh: inactive

Results for CC(=O)c1c(O)ccc2c1[C@@H]1OC(=O)C[C@@H]1O2 ?
ROC1-CUL1 inh: 98

How did Cc1nsc2nc3c(F)c(F)c(N[C@@H](C)c4ccccc4)c(F)c3cc12 do in these assays?
ROC1-CUL1 inh: inactive

How did O=S(=O)(Oc1cccc2ccccc12)c1ccc(I)cc1 do in these assays?
ROC1-CUL1 inh: inactive

How did CC(C)(C)C1CC=C2C(C#N)C(=N)C(C#N)(c3ccccc3)C(C#N)C2C1 (stereo not given) do in these assays?
ROC1-CUL1 inh: inactive

What do the screens show for `O=C(O)c1sccc1-c1ccsc1`?
ROC1-CUL1 inh: inactive

Results for Cc1nc2c(nc1Cl)c(=O)n(C)c(=O)n2C ?
ROC1-CUL1 inh: inactive

Results for CCN=C1CC=C(Br)C=C(C(=O)/C=C/c2ccc(N(C)C)cc2)C1=O ?
ROC1-CUL1 inh: inactive

What do the screens show for `CCOC(=O)C1=C(c2ccccc2)N=C2SCC(=O)N2C1c1ccc(F)cc1` (stereo not given)?
ROC1-CUL1 inh: inactive

How did COc1cc(/C=C2/C(=O)N(c3ccc(Cl)c(Cl)c3)N=C2C)cc(OC)c1OC do in these assays?
ROC1-CUL1 inh: inactive

How did Cc1ccc(N2C(=O)CSC23C(=O)Nc2ccc(C)cc23)cc1 (stereo not given) do in these assays?
ROC1-CUL1 inh: 94

Screening results from PubChem.
